# Test results taken from PMC4552634, “A New Set of Chemical Starting Points with Plasmodium falciparum Transmission-Blocking Potential for Antimalarial Drug Discovery” (PLoS ONE, 2015).
# About 3,200 (25%) of roughly 13,000 compounds showed an effect of 50% or more. The list shows a part of the results.
# Tested on: P. falciparum stage V gametocytes
# Design: BacTiter-Glo ATP luminescence viability of purified stage V gametocytes in 384-well plates, per cent inhibition versus DMSO
# Conditions: 48 h, 5 µM; inhibitor
row,SMILES,% Inhibition
1,Clc1ccc2c(N3CCN(CCN4CCN(c5ccnc6cc(Cl)ccc56)CC4)CC3)ccnc2c1 [TCMDC-125557],-4.056%
2,Brc1ccc(Nc2ccnc3cc(-c4nccs4)ccc23)cc1Oc1ccnc2cc(-c3nccs3)ccc12 [TCMDC-138299],0.7997%
3,CC(C)c1ccc(O)cc1Nc1ccnc2ccc(C(F)(F)F)cc12 [TCMDC-138278],-32.37%
4,COc1ccc(CCn2c(=N)c(C(=O)NC3CCCC3)cc3c(=O)n4ccccc4nc32)cc1 [TCMDC-124552],4.624%
5,C=CCn1c(Sc2ccc(C#N)c([N+](=O)[O-])c2)nnc1-c1cc(OC)cc(OC)c1 [TCMDC-135590],71.82%
6,Cc1ccc(CN2CCN(c3cc4c(cc3Cl)CCN4C(=O)Cc3ccc(NC(=O)c4ccc(C(F)(F)F)cc4)cc3)CC2)cc1 [TCMDC-139509],28.44%
7,CCN(CC)CCN(CCN(CC)CC)c1ccc(-c2nc3cc(Cl)c(Cl)cc3[nH]2)cc1 [TCMDC-139329],70.38%
8,CC(C)c1ccc(NC(=O)NCC2CCCN(CCCCCNC(=O)/C=C/c3ccc(Cl)c(Cl)c3)C2)cc1 (stereo not drawn) [TCMDC-139519],58.09%
9,CO/C(=C\C=C\c1cc2cc(Cl)ccc2[nH]1)C(=O)NCCCN1CCN(c2cc(Cl)ccc2OC)CC1 [TCMDC-139242],50.82%
10,OC(CNCc1ccccc1OCc1ccccc1)c1cccc(Br)c1 (stereo not shown) [TCMDC-140734],51.74%
11,Cc1nc(SCC(=O)N2CCCC2=O)c2c(C)c(C)sc2n1 [TCMDC-123558],5.306%
12,Cc1ccc(CN2CCCN(Cc3cccc(C(=O)Nc4ccc(C(C)(C)C)cc4)c3)CC2)s1 [TCMDC-135991],-86.63%
13,C=CCOC(=O)N1CCC(CNCc2cccc(-c3ccc(-c4nc5ccccc5[nH]4)s3)c2)C1.O=C(O)C(F)(F)F (stereo not drawn) [TCMDC-133036],38.09%
14,Cc1cccc2[nH]c(-c3cccc(-c4cccc(NC(=O)CNc5ccc(C(N)=O)cc5)c4)c3)nc12 [TCMDC-132165],-3.752%
15,CC(C)(C)c1cc(C(=O)N2CCN(c3nccnc3C#N)CC2)n(Cc2ccccc2)n1 [TCMDC-134141],-3.89%
16,CC1CN(c2cnn(Cc3cccc(NC(=O)Nc4ccc(F)cc4[N+](=O)[O-])c3)c(=O)c2Cl)CC(C)N1 (stereo not drawn) [TCMDC-141934],17.4%
17,CCCCCCNc1cc(C)nc(/N=C(\N)Nc2cccc(C(F)(F)F)c2)n1 [TCMDC-138510],79.07%
18,CC(C)CNC(=O)c1ccnc(-c2ccc(CNC3Cc4ccccc4C3)cc2)c1 [TCMDC-134254],4.563%
19,COc1ccc(OC)c(C(O)C(C)NCc2cc(Cl)ccc2O)c1 (stereo not shown) [TCMDC-137921],36.34%
20,CN1CCN(C(C(=O)NCc2cc(Cl)cc(Cl)c2)c2ccccc2-c2ccsc2)CC1 (stereo not drawn) [TCMDC-135388],68.05%
21,C=CCOC(=O)N1CCC(CNCc2cccc(-c3cccc(-c4nc5ccccc5[nH]4)c3)c2)C1.O=C(O)C(F)(F)F (stereo not shown) [TCMDC-133046],-7.738%
22,COc1ccc2nccc([C@@H](O)CN3CCC(NC(=O)c4ccc(Cl)c(OC)c4)CC3)c2c1 [TCMDC-141113],-17.86%

row,SMILES,% Inhibition
1,Nc1ncc(-c2ccccc2)cc1-c1cccc2ncccc12 [TCMDC-133415],19.97%
2,CC(C)COc1ccc(Cl)cc1Cc1ccc(-c2nc3ccc(CCN(C)C)cc3[nH]2)o1 [TCMDC-136891],30.85%
3,Cc1ccc(-c2nnc(-c3ccc(C(=O)NC4CCN(Cc5ccc(C#N)cc5)CC4)cc3)o2)cc1Br [TCMDC-136130],-28.74%
4,COc1ccc2nccc([C@@H](O)CN3CCC(NCc4cc5cc(Cl)ccc5[nH]4)CC3)c2c1 [TCMDC-140697],66.18%
5,CC(=O)Nc1ncc(C(=O)Nc2cccc(-c3cccc(-c4nc5c(C)cccc5[nH]4)c3)c2)s1 [TCMDC-136920],35.18%
6,Cc1nnc(-c2cccc(Nc3ccnc4cc(-c5nccs5)ccc34)c2)o1 [TCMDC-138335],93.46%
7,COc1ccc(NS(=O)(=O)c2cccc(C(=O)Nc3ccc(C(F)(F)F)cc3)c2)cc1N1CCN(CC(C)C)CC1 [TCMDC-141780],-61.2%
8,CC(C)(CNC(=O)C1CCN(CC2CCCCC2)CC1)c1nc(-c2ccc(Cl)c(O)c2)c(-c2ccncc2)[nH]1 [TCMDC-141147],-93.22%
9,CCOc1ccc(-c2nonc2NC(=O)c2cccc(Cl)c2)cc1OCC [TCMDC-125200],91.59%
10,CCC(C)OC(=O)C1=C(C)NC2=C(C(=O)CC(c3ccc(OC)c(OC)c3)C2)C1c1cccc(O)c1 (stereo not drawn) [TCMDC-125634],29.96%
11,O=C(Nc1ccc(Cl)c(Cl)c1)Nc1ccc2c(c1)CCNCC2 [TCMDC-133731],29.44%
12,COc1ccc(CNCCc2cccs2)cc1-c1cccc(S(=O)(=O)NCCN2CCCC2)c1 [TCMDC-132479],91.1%
13,O=C(NCCN1CCCC1)N1CCCN(c2ncnc3cc(-c4ccc(Cl)cc4)sc23)CC1 [TCMDC-134394],-0.6581%
14,CC(C)CCN(Cc1cncn1Cc1cccc(C(F)(F)F)c1)C(=O)c1cncc(-c2ccccc2)c1 [TCMDC-132458],37.01%
15,O=C(c1ccc(Cl)cc1)N1CCCC(C(=O)N(Cc2nnc(-c3ccccc3Cl)o2)C2CC2)C1 (stereo not shown) [TCMDC-125331],-2.423%
16,Cc1[nH]c(CNCCCNc2cc(=O)c3ccccc3[nH]2)c(Br)c1Br [TCMDC-139780],-12%
17,Cl.c1ccc2c(Nc3ccc(OCCOCCOc4ccc(Nc5c6ccccc6nc6ccccc56)cc4)cc3)c3ccccc3nc2c1 [TCMDC-137355],108.9%
18,Cc1cccc2nc(-c3ccc(-c4cccc(CN5CCN(c6ccncc6)CC5)c4)s3)[nH]c12.O=C(O)C(F)(F)F [TCMDC-132917],20.85%
19,Cc1cccn2c(=O)c3cc(C(=O)NC(C)c4ccccc4)c(=N)n(CCN4CCOCC4)c3nc12 (stereo not shown) [TCMDC-125137],27.67%
20,COc1ccc(C2N=C(N)N=C(N)N2c2ccc(Cl)cc2)cc1OC (stereo not drawn) [TCMDC-123670],-7.954%
21,COc1ccc(NC(=O)Nc2cc(C)nc3cccnc23)cc1Cn1ccnc1 [TCMDC-140647],-24.24%
